# Laboratory results as given in the supplement of paper PMC8975748.
# Where a name gives a salt, the structure may show the parent alone.
# Tested on: Saccharomyces cerevisiae BY4741 SeMeCo community
# Assay: z-score of subpopulation abundance vs DMSO median, subpopulation auxotrophic for LM; higher = larger share of this subpopulation than in DMSO controls
# Conditions: 10 µM; 24 h; SM minimal medium; subpopulation (auxotrophy): LM
# Procedure: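 Fluorescent four-plasmid SeMeCo (self-establishing metabolically cooperating S. cerevisiae BY4741 community; plasmids pH-mRuby2, pL-mWasabi, pU-eCFP, pM-TagRFP657) was grown 24 h in minimal SM medium with each Selleck FDA-approved drug at 10 µM in 384-well plates. Cells were fixed and imaged by high-content confocal microscopy. For each auxotrophic subpopulation (and the prototroph), a z-score gives the deviation from the DMSO vehicle-control population median.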
row,Structure (SMILES),z-score of subpopulation abundance
1,NC(=O)N1c2ccccc2CC(=O)c2ccccc21 [Oxcarbazepine],0.14
2,CCC1(c2ccccc2)C(=O)NCNC1=O [Primidone],-0.37
3,COc1ccc2[nH]c([S+]([O-])Cc3ncc(C)c(OC)c3C)nc2c1 (stereo not given) [Omeprazole],0.56
4,CCCCCCCCN=C(N)NC(N)=NCc1ccc(Cl)c(Cl)c1 [Olanexidine Hydrochloride semihydrate],-0.77
5,COCCCOc1ccnc(C[S+]([O-])c2nc3ccccc3[nH]2)c1C (stereo not given) [Rebeprazole sodium],0.03
6,CCCCOC(=O)c1ccc(O)cc1 [Butylparaben],-0.49
7,CC(C)[N+]1(C)[C@@H]2CC[C@H]1C[C@@H](OC(=O)C(CO)c1ccccc1)C2 (stereo not given in full) [Ipratropium Bromide],0.93
8,O=C(O)CCC(=O)OC[C@@H](NC(=O)C(Cl)Cl)[C@H](O)c1ccc([N+](=O)[O-])cc1 [Chloramphenicol sodium succinate],1.25
9,Oc1cccc(O)c1 [Resorcinol],-0.4
10,NC(=N\CCCCCC/N=C(N)/N=C(\N)Nc1ccc(Cl)cc1)/N=C(\N)Nc1ccc(Cl)cc1 [Chlorhexidine diacetate],-0.7
11,NC(=O)c1cn(Cc2c(F)cccc2F)nn1 [Rufinamide],0.7
12,CCCCOc1cc(C(=O)NCCN(CC)CC)c2ccccc2n1 [Dibucaine HCl],0.03
13,Cc1cc(=O)n(-c2ccccc2)n1C [Antipyrine],-0.72
14,CO/N=C(\C(=O)N[C@@H]1C(=O)N2C(C(=O)O)=C(CSc3nc(C)c(CC(=O)O)s3)CS[C@H]12)c1csc(N)n1 [Cefodizime Sodium],-1.04
15,CC[C@@]1(O)C(=O)OCc2c1cc1n(c2=O)Cc2cc3cc(O)ccc3nc2-1 [(S)-10-Hydroxycamptothecin],1.48
16,COc1cc([C@@H]2c3cc4c(cc3[C@@H](O[C@@H]3O[C@@H]5CO[C@@H](c6cccs6)O[C@H]5[C@H](O)[C@H]3O)[C@H]3COC(=O)[C@H]23)OCO4)cc(OC)c1O [Teniposide],1.46
17,Oc1c(Cl)cc(Cl)cc1Sc1cc(Cl)cc(Cl)c1O [Bithionol],-1.62
18,Nc1nc2[nH]cc(CCc3ccc(C(=O)N[C@@H](CCC(=O)O)C(=O)O)cc3)c2c(=O)[nH]1 [Pemetrexed Disodium Hydrate],-3.99
19,Cc1cc(O)cc(C)c1Cl [Chloroxylenol],0.41
20,O=C1CN(/N=C/c2ccc([N+](=O)[O-])o2)C(=O)N1 [Nitrofurantoin],-0.69

row,Structure (SMILES),z-score of subpopulation abundance
1,Clc1ccc(C(Cn2ccnc2)OCc2ccc(Sc3ccccc3)cc2)c(Cl)c1 (stereo not given) [Fenticonazole Nitrate],-5.38
2,CC1(C)S[C@@H]2[C@H](NC(=O)[C@H](N)c3ccc(O)cc3)C(=O)N2[C@H]1C(=O)O [Amoxicillin],-0.13
3,"CO[C@H]1C[C@@H]2CC[C@@H](C)[C@@](O)(O2)C(=O)C(=O)N2CCCC[C@H]2C(=O)O[C@H]([C@H](C)C[C@@H]2CC[C@@H](OP(C)(C)=O)[C@H](OC)C2)CC(=O)[C@H](C)/C=C(\C)[C@@H](O)[C@@H](OC)C(=O)[C@H](C)C[C@H](C)/C=C/C=C/C=C/1C [Ridaforolimus (Deforolimus, MK-8669)]",5.98
4,O=C1OC(CN2CCOCC2)CN1/N=C/c1ccc([N+](=O)[O-])o1 (stereo not given) [Furaltadone HCl],-0.57
5,COCCOC(=O)C1=C(C)NC(C)=C(C(=O)OC/C=C/c2ccccc2)C1c1cccc([N+](=O)[O-])c1 (stereo not given) [Cilnidipine],0.12
6,C[C@@H](c1ncncc1F)[C@](O)(Cn1cncn1)c1ccc(F)cc1F [Voriconazole],1.93
7,CN1[C@@H]2CC[C@H]1C[C@@H](OC(=O)c1c[nH]c3ccccc13)C2 [Tropisetron],1.96
8,Nc1ccc(S(=O)(=O)Nc2ccccn2)cc1 [Sulfapyridine],-0.18
9,C[C@@H](O)[C@H]1C(=O)N2C(C(=O)O)=C(S[C@@H]3CN[C@H](C(=O)N(C)C)C3)[C@H](C)[C@H]12 [Meropenem],-0.29
10,O=C1OCCN1/N=C/c1ccc([N+](=O)[O-])o1 [Furazolidone],1.07
11,Nc1nc(N)c2nc(-c3ccccc3)c(N)nc2n1 [Triamterene],5.63
12,CCCCCCCCOc1ccccc1C(=O)Nc1ccc(C(=O)OCC[N+](C)(CC)CC)cc1 [Otilonium Bromide],-2.38
13,O=C(O)CCCCCCCC(=O)O [Azelaic acid],0.3
14,CCCOc1ccc2[nH]c(NC(=O)OC)nc2c1 [Oxibendazole],0.57
15,CN1CCN(C2=Nc3cc(Cl)ccc3Nc3ccccc32)CC1 [Clozapine],-0.26
16,CCN(CC)CCOC(=O)c1ccc(N)cc1 [Procaine HCl],0
17,Nc1c2c(nc3ccccc13)CCCC2 [Tacrine hydrochloride hydrate],0.08
18,OCCN1CCN(CCCN2c3ccccc3Sc3ccc(C(F)(F)F)cc32)CC1 [Fluphenazine dihydrochloride],0.55
19,NC(=NCCCCCCN=C(N)N=C(N)Nc1ccc(Cl)cc1)N=C(N)Nc1ccc(Cl)cc1 [Chlorhexidine?2HCl],0.28
20,COc1cc(C(C)=O)ccc1OCCCN1CCC(c2noc3cc(F)ccc23)CC1 [Iloperidone],0.71
